High-throughput results: PubChem, Broad Institute
Hits are enriched below; roughly 3% of the tested compounds scored in any of these assays.
MITF TRPM1 HTS: MITF TRPM1 promoter activation in melanoma cells; 300,000 compounds, 0.75% hits; SK-MEL-5 TRPM1-promoter luciferase, 24 h; % of positive control, neutral wells = 0; activation, % at 12.5 µM;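 active means mean activation of at least 80% with every replicate also reaching 80%; inconclusive means mean reaches 80% but some replicate falls short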;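 further: 0% = neutral control wells and 100% = parthenolide positive control wells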
N-glyco inh: N-linked glycosylation inhibition; D54 ERlucT glycosylation luciferase reporter, 24 h; percent of 100 nM tunicamycin response; reporter increase, % at 12.5 µM; 360,000 compounds, 0.23% hits; AID 588692;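 active means mean luciferase reporter signal, scaled so untreated is 0 and the glycosylation-blocking control 100, at or above a set limit in every replicate; inconclusive means mean reaches the limit but not every replicate does; inactive means mean below the limit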;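 further: luciferase carries N-glycosylation sites so blocking glycosylation raises the light; 0% = median of neutral control wells and 100% = median of 100 nM tunicamycin wells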
esBAF inh: blocks esBAF chromatin remodeling in mouse ES cells; Bmi1-luciferase knock-in reporter, 24 h; 100% = twice the neutral-well signal; reporter increase, % at 12.5 µM; 350,000 compounds, 2% hits; in the data active means activation above about 40%; inconclusive means no clear call, values can overlap the other calls;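 further: 0% = median of the plate's neutral control wells and 100% = double that signal; a rise in the Bmi1 reporter signal indicates esBAF inhibition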
Vif imaging: inhibitors of HIV Vif. HEK293T cells, Vif self-association by quenched fluorescence, imaging, 24 h. AID 602346. inhibition, % at 7.49 µM. 340,000 compounds, 0.35% hits; in the data active means inhibition above about 50%, passing the limit was not always enough; inconclusive means no clear call, values can overlap the other calls; inactive means below about 31%
Wnt act: activators of Wnt/beta-catenin signaling | Wnt/beta-catenin reporter cell assay, activator, plate reader | 300,000 compounds, 1.2% hits | AID 743398 | activation, % at 9.35 µM; in the data active means activation above about 30%, passing the limit was not always enough; inconclusive means no clear call, values can overlap the other calls;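 further: 0% = neutral control wells and 100% = positive control wells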
PfHsp90 yeast 2: growth inhibition of yeast expressing Plasmodium Hsp90 | S. cerevisiae expressing PfHsp90, BacTiter-Glo ATP, 48 h; yeast lacking PDR1 and PDR3 efflux regulators | inhibition, % at 9.4 µM | 310,000 compounds, 0.32% hits;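 active means every replicate shows inhibition above about 80%, whatever the replicate mean, limit read from the data; inconclusive means mean inhibition reaches the set limit but some replicate falls short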;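 further: 0% = DMSO neutral controls and 100% = 20 µM radicicol positive controls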
The depositor's hits bear a star; ? = inconclusive; nt = no result given.

SMILES	MITF TRPM1 HTS	N-glyco inh	esBAF inh	Vif imaging	Wnt act	PfHsp90 yeast 2
Cc1cccc(C)c1OCC(=O)NNC(=S)NC(=O)C1CC1	-8	0	-6	2	-3	104*
CC(NC(=O)c1ccco1)c1nc(-c2ccccc2)no1 (stereo not given)	8	-2	3	19	0	-10
O=C(Nc1ccccc1)Nc1ccc2c(c1)CCC2	73	-8	49*	-5	1	26
COc1ccc2cc(-c3ccsc3)ncc2c1	-59	-8	29	-5	41*	-21
O=C(Nc1nc(-c2ccccn2)cs1)C12CC3CC(CC(O)(C3)C1)C2	41	-4	nt	1	40*	-43
C[C@H]1CN([C@@H](C)CO)C(=O)c2cccc(NS(=O)(=O)c3cccs3)c2O[C@@H]1CN(C)Cc1ccc(C(=O)O)cc1	nt	nt	-2	nt	nt	nt
O=C(c1ccco1)N1CCN(c2ncnc3c2nnn3Cc2ccccc2Cl)CC1	-4	-3	-1	60*	nt	8
O=C(O)CCCNC(=O)/C=C/c1ccco1	10	4	nt	nt	2	26
Oc1c(Br)cc(Br)cc1C=Nc1ccc2[nH]ncc2c1	-5	2	-3	-2	6	-57
COc1cc2ccccc2cc1C(=O)NCC(c1cccs1)N(C)C (stereo not given)	123*	-8	nt	-2	28	9
O=c1ccc(N=Nc2ccccc2)ccc1O	-3	2	6	1	0	125*
CCn1c(/N=C/c2ccccc2NS(=O)(=O)c2ccc(C)cc2)nc2ccccc21	-8	2	-4	-8	nt	23
N#CCSc1ccccc1NC(=O)COC(=O)CCNC(=O)c1ccc([N+](=O)[O-])cc1	-14	2	-7	-3	-3	nt
CCn1nc(C(=O)NNC(=O)c2ccc(OC(F)F)cc2)c2ccccc2c1=O	-7	3	-5	-1	-1	2
Cc1ccc(C(=O)c2ccccc2C(=O)OCC(=O)NCCc2ccc(Cl)cc2Cl)cc1	1	0	nt	0	nt	-1
N/C(=N\OC(=O)CSc1ccccc1)c1ccc([N+](=O)[O-])cc1	25	5	nt	-10	39*	10
Cn1cnnc1SCC(=O)Nc1ccc2nc(SCc3ccccc3)sc2c1	70	-3	69*	1	16	11
COc1ccc(C(=O)NCCn2ccc3ccccc32)c(OC)c1	51	-2	55*	-18	14	-4
COc1cccc(NC(=O)CSc2ncnc3c2cnn3Cc2ccccc2)c1	nt	-3	nt	-1	nt	-14
O=C(NCC1CC1)c1cc([N+](=O)[O-])cc([N+](=O)[O-])c1	8	2	-7	-9	1	-11
CCSc1nc2sc3c(c2c(=O)[nH]1)CC(C)(CC)OC3 (stereo not given)	8	1	-3	10	nt	nt
COc1ccc(-c2nc(-c3ccc(Br)o3)no2)cc1OC	74	1	18	8	21	-10
O=c1c(-c2ccc(O)cc2)coc2cc(O)cc(O)c12	100*	-2	57*	-1	44*	11
Cc1ccnc(SCC(=O)N2CCc3ccccc32)n1	86*	-1	56*	-8	14	10
COc1ccccc1-c1nn2c(-c3ccco3)nnc2s1	134*	12	65*	-1	1	-1
SMILES	MITF TRPM1 HTS	N-glyco inh	esBAF inh	Vif imaging	Wnt act	PfHsp90 yeast 2
Cc1ccc(NC(=O)Nc2ccc3c(c2)CCC3)cc1	?	-1	nt	-1	2	6
O=C(O)C1CCN(S(=O)(=O)c2ccc3c(c2)OCCCO3)CC1	-2	4	7	0	-2	nt
CC(C)N(Cc1nc(-c2ccccc2)no1)C(=O)C1CCCCC1	-7	0	-3	-10	-3	-12
Cc1cnn2c(C3CC3)ccnc12	-3	-1	nt	-3	2	-9
COc1cccc(-c2nc(-c3ccc4c(c3)NC(=O)CO4)cs2)c1	105*	0	nt	7	12	-19
Cc1ccc(CNC(=O)C2CCC(=O)N(CCc3ccc(Cl)cc3)C2)s1 (stereo not given)	20	-2	-3	10	-4	4
OCCCN=c1cc(-c2ccccc2)oc2ccc(Cl)cc12	6	58*	72*	14	nt	-10
CCCN1[C@@H]2c3ccc(-c4ccc(OC)cc4)c(=O)n3C[C@@H]2[C@@H](CO)[C@@H]1C(=O)OC	nt	nt	-1	nt	nt	nt
O=C(COC(=O)c1cc(S(=O)(=O)N2CCCCC2)ccc1N1CCOCC1)c1ccc(Cl)cc1	2	-2	0	2	-3	-17
CCOC(=O)C(=O)Nc1ccc(OCc2ccccc2)cc1	4	0	-5	-2	-1	13
CCCCn1c(CN(C)Cc2ccccc2)nc2c1c(=O)n(C)c(=O)n2C	-21	3	-15	-22	nt	nt
Cc1ccc(NC(=O)c2ccc3snnc3c2)cc1	51	-2	nt	-3	0	25
O=C(c1cnn(C(=O)c2ccccc2F)c1)c1ccccc1O	-1	0	5	0	6	-13
O=C(Nc1ccc(-c2nc3cccnc3s2)cc1)c1cccnc1Cl	54	-17	-7	nt	38*	14
COc1cc(C2C3=C(CC(C)(C)CC3=O)Nc3c2c(=O)[nH]c(=O)n3Cc2ccccc2)ccc1O (stereo not given)	-9	1	nt	4	33*	12
C[C@@H](NC(=O)C[C@H]1CC[C@H]2[C@@H](COC[C@H](O)CN2C(=O)Nc2cccc(F)c2)O1)c1ccccc1	nt	nt	27	nt	nt	nt
CCCC(=O)Nc1nc2ccc(OC)cc2s1	51	-3	58*	-10	?	5
Cc1ncoc1C(=O)N1CCCC(C(=O)c2ccc(Oc3ccccc3)cc2)C1 (stereo not given)	-8	1	nt	61*	-4	6
O=C1C(=Cc2cccs2)CCc2ccccc21	nt	nt	nt	nt	48*	nt
Cc1c(C(=O)OCC(=O)N2C(C)CCCC2C)oc2ccccc12 (stereo not given)	74	-1	76*	2	19	19
Cc1ccsc1/C=N/NC(=O)Nc1ccccc1	107*	-3	nt	-2	16	-48
c1ccc(SCc2nc3ccccc3[nH]2)cc1	64	-2	nt	-2	nt	-42
CCSc1nnc(NC(=O)CSc2nc3c(cc2C#N)CCCC3)s1	79	-9	11	10	28	11
COc1ccc(NC(=O)c2nc[nH]c2C(=O)N[C@H](C)c2ccccc2)cc1	4	0	5	8	-6	-20
COc1cccc(-n2cc(-c3ccc(F)cc3)[nH]c2=S)c1	41	-1	55*	-2	18	19
CCOC(=O)N1CCN(C(=O)c2ccc3nc(N4CCCCC4)sc3c2)CC1	-2	0	nt	-1	nt	-8
COCC(=O)Nc1ccc2c(c1)[C@@H]1C[C@H](CC(=O)N[C@@H](C)c3ccccc3)O[C@H](CO)[C@@H]1O2	nt	nt	-4	nt	nt	nt
c1ccc(C2=Nn3c(nnc3-c3n[nH]c4c3CCC4)SC2)cc1	-6	38*	8	18	nt	nt
